Experimental data: PubChem BioAssay (NCI)
“And” between values parts separate entries of the source, which are not always exact repeats. Equal entries are not always repeated. This is part of a sample that, as a whole, favours compounds with a hit. Of some 83,000 tested, about 20% had one in any assay.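 Each cell line was grown in a 96-well plate and treated with one concentration of compound for 48 hours. Values below 10 were considered active.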 The source made the active and inactive calls.

These compounds were tested on SK-MEL-2 melanoma (assay: NCI-60 one-dose screen, 48 h (100 = growth as untreated, 0 = no growth, -100 = all killed)). Conditions: 10 µM.
Protocol: Growth inhibition of the SK-MEL-2 human tumor cell line is measured as a screen for anti-cancer activity. Cells are grown in 96 well plates and exposed to the test compound for 48 hours. Compounds are tested at a single concentration, which is 10^-5 M for most compounds. The reported endpoint is percent growth (GI% or GIPRCNT), where numbers from 0 - 100% represent growth inhibition, and numbers from -100% - 0 represent cell death. For example, a value of 40 represents 60% growth inhibition. A value of 0 means no net growth occurred over the course of the experiment. A value of -40 indicates 40% of cells at the beginning of the experiment died by the end of the experiment. A value of -100 means all cells are dead at the end of the experiment.
NCI-60 Human Tumor Cell Lines Screen was performed using the standard one-dose NCI protocol, which is described in more detail at https://dtp.cancer.gov/discovery_development/nci-60/default.htm.
Compounds with GIPRCNT values below 10 were considered active. Activity score was based on GIPRCNT using the following formula: […]
Score is 0 for GIPRCNT values of 100 or above, 50 for GIPRCNT values of 0, and 100 for GIPRCNT values of -100.
With CS/C(=C\c1ccc(C(=O)c2ccc(C)cc2)n1C)S(C)=O (stereo not given) the growth was 98.8% (inactive).

Same assay, conditions: 10 µM unless noted
In the case of COc1ccc2oc3c(ccc[n+]3C)c(=O)c2c1, the growth is reported as 99.6% (inactive). For CCC(C)(O)CCC(C)(O)CC (stereo not given), the growth was 116% (inactive). In the case of COc1cc2oc3cc(=O)cc4oc(-c5ccccc5)cc(c2c2c1CCC(c1ccccc1)O2)c43 (stereo not given), the growth is reported as 95.8% (inactive). In the case of CS(=O)(=O)c1nsc(N)n1, the growth is reported as 96.3% (inactive). For Nc1ccc(O)c(C(=O)O)c1, the growth was 110% (inactive) and 124% (inactive) and 122% (inactive). With Cc1ccc(S(=O)(=O)n2ccnc2)cc1 the growth was 96.7% (inactive). With COc1ccc2nccc(Cl)c2c1 the growth was 97.4% (inactive). For CCN(CC)CCO/N=C1\CC(c2ccc(OC)c(OC)c2)Oc2ccccc21 (stereo not given), the growth was 104% (inactive). With O=C(O)c1c2c(nc3ccccc13)Cc1ccccc1-2 the growth was 109% (inactive) and 122% (inactive). Cc1c(O)nc(N)[nH]c1=O was tested, and the growth was 123% (inactive). In the case of O=C1c2cccnc2-c2ncccc21, the growth is reported as 122% [100 µM] (inactive). In the case of CCNCc1ccccc1, the growth is reported as 111% (inactive). CC(=O)Oc1cc(C(C)C)c(OCCN(C)C)cc1C was tested, and the growth was 116% (inactive) and 119% (inactive). With CC(=O)/C(N=Nc1ccc(S(=O)(=O)c2ccc(N=N/C(C(C)=O)=C(/C)O)cc2)cc1)=C(\C)O the growth was 117% (inactive). For CCCC(=O)Oc1ccc(CC)cc1, the growth was 107% (inactive). Nc1nc(-c2ccccn2)cc(-c2cc(-c3ccccn3)nc(N)n2)n1 was tested, and the growth was 112% (inactive). With O=C(O)C(Cc1ccc(OS(=O)(=O)Cc2ccccc2)cc1)NS(=O)(=O)Cc1ccccc1 (stereo not given) the growth was 110% (inactive) and 108% (inactive). For CC(=O)Oc1ccc(C(c2ccc(OC(C)=O)cc2)c2ccccn2)cc1, the growth was 107% (inactive) and 94.3% (inactive). O=C(c1ccccc1)C1(Br)CCCCC1 was tested, and the growth was 104% (inactive). In the case of CC(CN(C)C)CN1c2ccccc2Sc2ccccc21 (stereo not given), the growth is reported as 91.3% (inactive) and 103% (inactive). For O=C(O)COc1ccccc1F, the growth was 102% (inactive). In the case of CCN(CC)C(=S)SCCO, the growth is reported as 105% (inactive). CCOC(=O)c1ccncc1 was tested, and the growth was 106% (inactive). In the case of NNc1ncnc2cccc(Cl)c12, the growth is reported as 95.3% (inactive). For N#Cc1ccc(/C=C/C(=O)c2ccccc2)cc1, the growth was 90.7% (inactive). Clc1ccc2sc(-c3ccccc3)nc2c1 was tested, and the growth was 77.2% (inactive). COc1cc2c(cc1O)C(=O)CCCC2 was tested, and the growth was 98% (inactive). With COc1ccc(/C=N/NC(N)=S)cc1 the growth was 97.5% (inactive). With N#CC(=S)Nc1ccc(Cl)c(Cl)c1 the growth was -26.4% (active). In the case of COc1ccc(CCN=Cc2ccc(Cl)cc2)cc1OC, the growth is reported as 98.4% (inactive). With O=[N+]([O-])c1ccc(NC2CCCCC2)nc1 the growth was 104% (inactive) and 107% (inactive). In the case of Cn1c(N)c(N=O)c(=O)n(C)c1=O, the growth is reported as 108% (inactive) and 102% (inactive). For Cc1ccc(N)cc1S(=O)(=O)O, the growth was 120% (inactive). For COc1cc([C@@H]2c3cc4c(cc3[C@H](O)[C@H]3COC(=O)[C@@H]23)OCO4)cc(OC)c1OC, the growth was -23.7% (active). N#Cc1c(N)nc2c(c(-c3ccc(Cl)cc3)nn2-c2ccccc2)c1C#N was tested, and the growth was 122% [100 µM] (inactive). With Cc1cc(Cl)nc(Nc2ccccc2)n1 the growth was 106% (inactive). In the case of COc1ccc(CCO)cc1, the growth is reported as 91.7% (inactive). For S=c1ccc2ccccc2[nH]1, the growth was 97.9% (inactive) and 97.2% (inactive).

Same assay, conditions: 100 µM
For CS/C(=C\c1ccc(C(=O)c2ccc(C)cc2)n1C)S(C)=O (stereo not given), the growth was 81.4% (inactive).
